Screening results as filed in PubChem.
Shown are actives, neighbours in structure and some others; about 21% of the full set was active somewhere.
RORg inh: qHTS for inhibitors of ROR gamma transcriptional activity. Potency, µM (highest dose often 53.6 µM), without a hit: top-dose activity change, negative = inhibition, actives largely listed as inhibitors. Drosophila S2 Gal4-RORgamma UAS-luciferase reporter, 20 h. Nuclear receptor ROR-gamma (Mus musculus), P51450. hit rate 5.4% among 310,000; note: potency is the fitted concentration of half-maximal effect; nearly all actives have a fitted effect of over 60% in size
Target sequence (P51450 whole entry, looked up, the tested form may be a part): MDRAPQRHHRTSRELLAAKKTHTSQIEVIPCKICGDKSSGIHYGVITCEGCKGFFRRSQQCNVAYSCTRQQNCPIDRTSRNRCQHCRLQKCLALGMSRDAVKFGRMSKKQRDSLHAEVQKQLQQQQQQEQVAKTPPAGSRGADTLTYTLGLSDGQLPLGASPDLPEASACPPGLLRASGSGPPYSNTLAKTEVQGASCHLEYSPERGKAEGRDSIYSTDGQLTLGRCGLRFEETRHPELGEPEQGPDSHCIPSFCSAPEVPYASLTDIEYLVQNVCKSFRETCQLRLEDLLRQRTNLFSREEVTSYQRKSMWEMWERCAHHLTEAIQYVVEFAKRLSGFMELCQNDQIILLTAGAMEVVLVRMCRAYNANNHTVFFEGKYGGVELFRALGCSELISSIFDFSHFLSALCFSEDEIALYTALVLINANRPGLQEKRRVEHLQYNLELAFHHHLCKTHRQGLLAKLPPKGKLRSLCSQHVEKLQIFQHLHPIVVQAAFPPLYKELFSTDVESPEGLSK
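ROR gamma transcriptional activity was tracked as Gal4-UAS luciferase output in stably transfected Drosophila Schneider cells, with compound added 1 hr before 700 uM copper sulfate induction and a 20 hr ambient-temperature incubation.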
DT40 TDP1 CPT: qHTS for Inhibitors of human tyrosyl-DNA phosphodiesterase 1 (TDP1): qHTS in cells in presence of CPT. chicken DT40 Tdp1-/-;hTDP1 cells + 20 nM CPT, ATP luminescence, 48 h. hit rate 12% among 420,000. AID 686979, 2013. Potency, µM (top dose mostly 46.2 µM), for the others: at the top dose activity change, negative = growth inhibition, most hits filed as inhibitors; note: potency is the fitted concentration of half-maximal effect; nearly all actives have a fitted effect of over 55% in size
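Chicken DT40 Tdp1-/- cells stably complemented with human TDP1 were seeded at 400 cells/well in medium containing 20 nM camptothecin, exposed to pin-transferred compounds, and grown at 37 °C for at least 48 hr. Viability was read as ATP luminescence.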
DT40 TDP1 no CPT: qHTS for Inhibitors of human tyrosyl-DNA phosphodiesterase 1 (TDP1): qHTS in cells in absence of CPT; DT40 Tdp1-/- hTDP1 cells, no CPT, ATP luminescence, 48 h; Potency, µM (top dose mostly 46.2 µM), inactives show at the top dose activity change, negative = growth inhibition, usual class: inhibitors; hit rate 15% among 420,000; AID 686978, 2013; note: potency is the fitted concentration of half-maximal effect; nearly all actives have a fitted effect of over 55% in size
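Stably hTDP1-transfected Tdp1-null chicken DT40 cells were treated with library compounds minus camptothecin and grown for at least 48 hr at 37 °C, after which cellular ATP was quantified by luminescence.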
IL-1B inflam inh: qHTS for Inhibitors of Inflammasome Signaling: IL-1-beta AlphaLISA Primary Screen. THP-1 LPS/ATP IL-1B secretion, AlphaLISA, 16 h; active compounds read low. activity change, % at 57.5 µM. hit rate 4.7% among 360,000; in the data active = activity change below about -50%; inconclusive = mostly about -30% to -49%
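THP-1 cells pretreated 1 hr with compounds (up to 57.5 uM final), then stimulated with LPS (250 ng/mL final) plus ATP (1.25 mM final); secreted IL-1B measured by AlphaLISA after 16 hr, decreased signal indicating inhibition.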
ELG1 DNA repair: qHTS screen for small molecules that inhibit ELG1-dependent DNA repair in human embryonic kidney (HEK293T) cells expressing luciferase-tagged ELG1; HEK293T ELG1-luciferase reporter, luminescence, 16 h; DNA damage induced by 5-fluorouridine; Potency, µM (top dose mostly 46.1 µM), for the others: top-dose activity change, negative = inhibition, usual class: inhibitors; hit rate 2.3% among 330,000; note: potency is the fitted concentration of half-maximal effect; nearly all actives have a fitted effect of over 55% in size
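Overnight (16 hr) co-exposure of 2,000 cells/well to 5-fluorouridine and compound at 37 °C preceded detection. Luciferase was quantified via ONE-Glo luminescence; loss of signal denotes inhibition.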
Gal4-VP16 FLuc: VP16 counterscreen qHTS for inhibitors of ROR gamma transcriptional activity; Drosophila S2 Gal4-VP16 UAS-luciferase, luminescence, 20 h; Potency, µM (highest dose often 53.6 µM), without a hit: at the highest dose activity, negative = inhibition, usual class: inhibitors; hit rate 3.5% among 310,000; AID 2546, 2010;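 note: Gal4-VP16 expression switched on by copper sulfate through the metallothionein promoter; potency is the fitted concentration of half-maximal effect; nearly all actives have a fitted effect of over 50% in size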
Active calls of the source: *; [ ] = remark or other dose. Unless noted, calls come from the whole dose curve; as a rule, active = well fitted curve in the direction sought with a large enough effect; inconclusive = small, poorly fitted or top-dose-only effect, or another doubt; inactive = no such curve, though single readings can be large; an effect the other way counts as inactive or inconclusive. % is set by controls: 0 for no effect and ±100 for the full control effect.

Results for O=C(CP(=O)(c1ccccc1)c1ccccc1)Nc1cccc(CP(=O)(c2ccccc2)c2ccccc2)c1 ?
RORg inh: 33%; DT40 TDP1 CPT: inconclusive; DT40 TDP1 no CPT: 23µM*; IL-1B inflam inh: inconclusive; ELG1 DNA repair: inconclusive; Gal4-VP16 FLuc: -1%

Results for O=C(NCC1CCCN(C(=O)Cc2ccccc2Cl)C1)c1ccc(F)cc1 (stereo not given) ?
RORg inh: 44%; DT40 TDP1 CPT: -20%; DT40 TDP1 no CPT: 15%; IL-1B inflam inh: 14; ELG1 DNA repair: -11%; Gal4-VP16 FLuc: 0%

Results for Cc1c(/C=N/NC(=O)c2cccs2)c2ccccc2n1Cc1ccccc1Cl ?
RORg inh: -11%; DT40 TDP1 CPT: 16µM*; DT40 TDP1 no CPT: 21µM*; IL-1B inflam inh: 28; ELG1 DNA repair: 1%; Gal4-VP16 FLuc: -16%

Results for CCCn1nc2cc(C(=O)N(CC)c3ccc(OC)cc3)ccc2c1OCC ?
RORg inh: -16%; DT40 TDP1 CPT: 5%; DT40 TDP1 no CPT: -10%; IL-1B inflam inh: 18; ELG1 DNA repair: 10%; Gal4-VP16 FLuc: 1%

How did CC1(C)CC(=O)C2=C(C1)NC(=O)NC2c1ccc(Cl)cc1 (stereo not given) do in these assays?
RORg inh: -7%; DT40 TDP1 CPT: 4%; DT40 TDP1 no CPT: inconclusive; IL-1B inflam inh: -13; ELG1 DNA repair: inconclusive; Gal4-VP16 FLuc: -2%

How did CC(=O)c1ccc(-c2cnc3c(NC=O)cc(-c4ccc(S(C)(=O)=O)cc4)cn23)cc1 do in these assays?
DT40 TDP1 CPT: 8.2µM*; DT40 TDP1 no CPT: 7.3µM*; IL-1B inflam inh: -4

Results for CCOC(=O)CSc1nnc(NC(=O)CCc2ccccc2)s1 ?
RORg inh: 7%; DT40 TDP1 CPT: -4%; DT40 TDP1 no CPT: 0%; IL-1B inflam inh: 10; ELG1 DNA repair: 19%; Gal4-VP16 FLuc: 3%

How did COc1ccc(C(=O)N=c2sc3c(C)ccc(OC)c3n2C)cc1OC do in these assays?
RORg inh: -24%; DT40 TDP1 CPT: 5.2µM*; DT40 TDP1 no CPT: 5.8µM*; IL-1B inflam inh: -27; ELG1 DNA repair: inconclusive; Gal4-VP16 FLuc: 9%

How did CCOC(=O)c1c(NC(C)=O)sc2c1CCC(C=NCCCN(CC)CC)=C2Sc1ccccc1 do in these assays?
DT40 TDP1 CPT: 15µM*; DT40 TDP1 no CPT: 13µM*; IL-1B inflam inh: -97*

How did S=C(Nc1ccc(Cl)cc1)NN1CCOCC1 do in these assays?
RORg inh: 11µM*; DT40 TDP1 CPT: 4%; DT40 TDP1 no CPT: -4%; IL-1B inflam inh: 12; ELG1 DNA repair: 10%; Gal4-VP16 FLuc: inconclusive

Results for O=S(=O)(NCCCc1ccccc1)c1ccc(Cl)cc1 ?
RORg inh: 12%; DT40 TDP1 CPT: inconclusive; DT40 TDP1 no CPT: -29%; IL-1B inflam inh: 8; ELG1 DNA repair: 1%; Gal4-VP16 FLuc: -2%

What do the screens show for `O=C(Cc1ccc([N+](=O)[O-])cc1)NCc1ccc2c(c1)OCO2`?
RORg inh: 27%; DT40 TDP1 CPT: -11%; DT40 TDP1 no CPT: -25%; IL-1B inflam inh: 0; ELG1 DNA repair: -4%; Gal4-VP16 FLuc: -3%

How did OCc1cn(-c2ccccc2)nc1-c1cc2ccccc2o1 do in these assays?
RORg inh: inconclusive; DT40 TDP1 CPT: inconclusive; DT40 TDP1 no CPT: -3%; IL-1B inflam inh: -16; ELG1 DNA repair: inconclusive; Gal4-VP16 FLuc: 11µM*

Results for O=C(N/N=C/c1cccs1)[C@H]1C[C@@H]1c1ccccc1 ?
RORg inh: -9%; DT40 TDP1 CPT: inconclusive; DT40 TDP1 no CPT: inconclusive; IL-1B inflam inh: 0; ELG1 DNA repair: -11%; Gal4-VP16 FLuc: 5%

Results for Cc1ccc(C)c(S(=O)(=O)N2CCN(C(=O)CN3C(=O)C4CC=CCC4C3=O)CC2)c1 (stereo not given) ?
DT40 TDP1 CPT: -21%; DT40 TDP1 no CPT: -24%; IL-1B inflam inh: 6; ELG1 DNA repair: 3%

How did Cc1ccc(-n2c(=O)c3ccc(C(=O)NCc4ccco4)cc3n(CC(=O)Nc3ccc(C)c(F)c3)c2=O)cc1 do in these assays?
DT40 TDP1 CPT: inconclusive; DT40 TDP1 no CPT: -25%

Results for CCN1CCN(C(c2cc3cccc(C)c3[nH]c2=O)c2nnnn2Cc2ccccc2)CC1 (stereo not given) ?
RORg inh: 18%; DT40 TDP1 CPT: -30%; DT40 TDP1 no CPT: -21%; IL-1B inflam inh: -3; ELG1 DNA repair: 0%; Gal4-VP16 FLuc: 5%

Results for COc1cc(/C=C2/CCC/C(=C\c3cc(O)c(OC)c(Cl)c3)C2=O)cc(Cl)c1O ?
RORg inh: inconclusive; DT40 TDP1 CPT: 10µM*; DT40 TDP1 no CPT: 10µM*; IL-1B inflam inh: -107*; ELG1 DNA repair: 15µM*; Gal4-VP16 FLuc: inconclusive

How did Cc1ccc(Nc2c(-c3ccncc3)nc3ccc(C)cn23)cc1 do in these assays?
DT40 TDP1 CPT: 16µM*; DT40 TDP1 no CPT: inconclusive

What do the screens show for `CCCC1=C(C(=O)OCC)C(c2ccc(OC)c(CSc3ccccn3)c2)C(C#N)=C(N)O1` (stereo not given)?
RORg inh: inconclusive; DT40 TDP1 CPT: inconclusive; DT40 TDP1 no CPT: inconclusive; IL-1B inflam inh: 2; ELG1 DNA repair: inconclusive; Gal4-VP16 FLuc: -8%

Results for c1ccc2c(c1)c1ccccc1n1c(-c3ccc4c(c3)OCO4)nnc21 ?
RORg inh: -17%; DT40 TDP1 CPT: inconclusive; DT40 TDP1 no CPT: 21µM*; IL-1B inflam inh: -57*; ELG1 DNA repair: inconclusive; Gal4-VP16 FLuc: -5%

How did Cc1ccc(NC(=O)CSc2nnnn2C2CC2)cc1S(=O)(=O)N1CCOCC1 do in these assays?
DT40 TDP1 CPT: -23%; DT40 TDP1 no CPT: -29%; IL-1B inflam inh: 33; ELG1 DNA repair: -7%

Results for Cc1ccc(CSc2cn(CC(=O)N3CCCC3)c3ccccc23)cc1 ?
DT40 TDP1 CPT: 16µM*; DT40 TDP1 no CPT: 16µM*

What do the screens show for `FC(F)(F)c1cccc(Cc2noc(CN(Cc3ccccn3)CC3CCCO3)n2)c1` (stereo not given)?
RORg inh: -35%; DT40 TDP1 CPT: 21µM*; DT40 TDP1 no CPT: 21µM*; IL-1B inflam inh: 4; ELG1 DNA repair: inconclusive; Gal4-VP16 FLuc: -6%

Results for CC(=O)Nc1ccc([N+](=O)[O-])c(CS(=O)(=O)c2ccc(C)cc2)c1[N+](=O)[O-] ?
RORg inh: -14%; DT40 TDP1 CPT: inconclusive; DT40 TDP1 no CPT: 23µM*; IL-1B inflam inh: 45; ELG1 DNA repair: 4%; Gal4-VP16 FLuc: -9%

Results for COc1ccccc1NC(=O)Cn1c(=O)n(Cc2nc(C)no2)c(=O)c2cc3c(cc21)OCO3 ?
DT40 TDP1 CPT: 3%; DT40 TDP1 no CPT: -23%
